In all, about 99,000 compounds went through this assay and about 340 (0.34%) were called active. Cut-off read from the data, not from the text of the source: active = TR-FRET ratio above about 2300; inactive = the rest. For the sample, actives were picked, then their nearest neighbours and some compounds at random.
assay: TR-FRET detection interference compounds, primary screen, artefact control for PPARgamma SRC-1 recruitment agonists, biochemical, TR-FRET emission ratio (AID 1051); conditions: TR-FRET detection artefact counter-screen, at 8 µM, stronger effect = higher value

Row | Structure (SMILES) | TR-FRET ratio
1 | COc1ccc(C)cc1NC(=S)Nc1ccccc1SC | 1550 (inactive)
2 | Cc1ccc(-c2cc(C(=O)NCc3cn(C)nc3C)c3cc(Br)ccc3n2)cc1 | 2880 (active)
3 | O=C(C1CC1)N1N=C2CCCCC2C1(O)C(F)(F)F (centres undefined) | 1750 (inactive)
4 | CCN(CC)Cc1nc2sc(C)c(C)c2c(=O)[nH]1 | 1970 (inactive)
5 | Cc1cc(NC(=O)CSc2nc3c(cc2C#N)CCCCC3)no1 | 1930 (inactive)
6 | CC1CCCN(S(=O)(=O)c2ccc(N(C(=O)c3cnccn3)C(C(=O)NC3CCCCC3)c3cccs3)cc2)C1 (centres undefined) | 1760 (inactive)
7 | S=c1[nH]nc(COc2ccccc2)n1-c1ccccc1 | 1980 (inactive)
8 | CN1CCN(S(=O)(=O)c2cccc(C(=O)N3CCc4ccccc43)c2)CC1 | 1760 (inactive)
9 | CSc1c(SCc2ccccc2)cnn(Cc2ccccc2)c1=O | 2320 (active)
10 | O=C(CCN1C(=O)c2ccccc2C1=O)NNC(=O)c1ccc(Cl)cc1Cl | 2130 (inactive)
11 | CC1(C)C(C=C(Cl)Cl)C1C(=O)N(Cc1ccc(Cl)cc1)C1CCS(=O)(=O)C1 (centres undefined) | 1570 (inactive)
12 | CC(OC(=O)CNS(=O)(=O)/C=C/c1ccccc1)C(=O)Nc1ccc(S(=O)(=O)N2CCCC2)cc1 (centres undefined) | 1670 (inactive)
13 | C=CCO/N=C/C1=C(O)C(C(=O)OC)C(C)(C)CC1=O (centres undefined) | 1870 (inactive)
14 | CCOC(=O)C1CCCN(C(=O)c2cccc(S(=O)(=O)N3CCOCC3)c2)C1 (centres undefined) | 1820 (inactive)
15 | COCC(C)NC(=O)CSc1nc2nn(-c3ccccc3)c(=O)c-2c2n1CCCCC2 (centres undefined) | 1600 (inactive)
16 | O=C(COC(=O)/C=C/c1cccc(Cl)c1)NCCc1ccccc1 | 1750 (inactive)
17 | CC(=O)OC(COc1ccc(F)cc1)Cn1cnc2ccccc21 (centres undefined) | 1950 (inactive)
18 | O=C(CCC1CCCN(C(=O)Cc2ccc(F)cc2)C1)N1CCN(c2ccccn2)CC1 (centres undefined) | 1640 (inactive)
19 | Cc1ccc(C(=O)NC(=S)Nc2ccccc2C)cc1 | 1630 (inactive)
20 | CCn1c(COc2ccccc2)nnc1SCC(=O)NCc1ccco1 | 1770 (inactive)
21 | Cc1coc(C)c1C(=O)CC1(O)C(=O)N(C)c2ccc(Cl)cc21 (centres undefined) | 1870 (inactive)
22 | Cc1ccc(S(=O)(=O)NCCC(=O)Nc2ccc(C)c(Cl)c2)cc1C | 1870 (inactive)
23 | CCN(CC)P(=O)(Nc1ccc(SC(F)F)cc1)c1ccc(N(C)C)cc1NC(=O)c1ccco1 (centres undefined) | 1800 (inactive)
24 | Cc1cccc(OCc2ccc(C(=O)Nc3ccc(F)cc3)cc2)c1 | 1720 (inactive)
25 | OCC1(CCc2ccccc2)CCN(Cc2ccc3nsnc3c2)CC1 | 2510 (active)

Row | Structure (SMILES) | TR-FRET ratio
26 | O=S(=O)(c1ccc(-c2ccccc2)cc1)N1CCCC1 | 1580 (inactive)
27 | O=C(CC1C(=O)NCCN1Cc1ccc(-c2ccccc2)cc1)NCC1CCOCC1 (centres undefined) | 1730 (inactive)
28 | CCOC(=O)CCCNC(=O)COC(=O)/C=C/c1ccc2c(c1)OCO2 | 1620 (inactive)
29 | Cc1ccc(OC(=O)CCC(=O)Nc2ccc(Br)cc2)cc1 | 1980 (inactive)
30 | Cc1ccc(C(=O)NCC(=O)O)cc1S(=O)(=O)N1CCCCC1 | 1790 (inactive)
31 | CCc1ccccc1N1C(=O)C2C3CC(=O)C(c4ccccc43)C2C1=O (centres undefined) | 1650 (inactive)
32 | O=C(N/N=C/c1ccc([N+](=O)[O-])o1)c1cccc(S(=O)(=O)N2CCOCC2)c1 | 2000 (inactive)
33 | CCc1cccc(C)c1NC(=O)COC(=O)Cc1ccsc1 | 1600 (inactive)
34 | CC(C)CC(CC(C)C)=NNC(=O)c1ccc(CSc2nncn2C)cc1 | 1890 (inactive)
35 | Cn1cnnc1SCc1nnc(-c2ccccc2Br)o1 | 1590 (inactive)
36 | CCCCOc1ccc(C(=O)NCC(=O)OCC(=O)N2CCN(S(=O)(=O)c3ccc(C)cc3C)CC2)cc1 | 1610 (inactive)
37 | CC(=O)N/N=C(\C)c1ccc(Br)cc1Br | 1740 (inactive)
38 | CSc1ccc(/C=N/N2CCN(Cc3ccccc3Cl)CC2)cc1 | 1700 (inactive)
39 | COc1ccc(OCC(=O)Nc2nnc(-c3ccco3)s2)cc1 | 2500 (active)
40 | CC(=O)NC1=NN(C(C)=O)C(C)(c2ccc(C)cc2)S1 (centres undefined) | 1950 (inactive)
41 | CCc1nnc(NC(=O)/C=C/c2ccc(C)o2)s1 | 1650 (inactive)
42 | CN(NC(=O)C1CC(=O)N(c2ccccc2)C1)C1=NS(=O)(=O)c2ccccc21 (centres undefined) | 1810 (inactive)
43 | Cc1nc(N2CCOCC2)c2c(C)c(C(=O)Nc3ccc(C(F)(F)F)cc3)sc2n1 | 1820 (inactive)
44 | CN1CCN(C(=O)N2c3ccccc3CCc3ccccc32)CC1 | 1720 (inactive)
45 | CNS(=O)(=O)c1ccc(N2CCCC2=O)c([N+](=O)[O-])c1 | 1690 (inactive)
46 | O=C(Cc1cccs1)Nc1cccc(-c2nc3ccccc3[nH]2)c1 | 1820 (inactive)
47 | CC(=O)c1cccc(CN2CCC(CO)(Cc3ccccc3)CC2)c1 | 1590 (inactive)
48 | O=C(Nc1ccccc1)N1CCN(C(=O)Nc2ccccc2)CC1 | 1700 (inactive)
49 | COc1cc(NS(=O)(=O)c2ccc(NC(=O)c3ccc(S(=O)(=O)N4CCCCC4)cc3)cc2)ncn1 | 1650 (inactive)
50 | Cc1ccccc1CC1(CO)CCCN(Cc2ccc3c(c2)OCCO3)C1 (centres undefined) | 1710 (inactive)

Row | Structure (SMILES) | TR-FRET ratio
51 | CNc1nccc(-c2ccc(Cl)cc2)c1C#N | 1880 (inactive)
52 | CCN1CCN(CC(=O)c2cc(OC)c(OC)c(OC)c2)CC1 | 1990 (inactive)
53 | Cc1ccc(N2C(=O)C(NC(=O)c3c(F)cccc3F)(C(F)(F)F)C3=C2CC(C)(C)CC3=O)cc1 (centres undefined) | 1770 (inactive)
54 | C=CCn1c(=NC(=O)c2ccc(S(=O)(=O)N3CCCC3)cc2)sc2cc(NC(C)=O)ccc21 | 1920 (inactive)
55 | CCOC(=O)Cc1csc(NC(=O)COc2ccc3c(C)cc(=O)oc3c2)n1 | 2450 (active)
56 | Cc1ccnc(NS(=O)(=O)c2ccc(NC(=O)c3ccc(S(=O)(=O)N(C)C)cc3)cc2)n1 | 1700 (inactive)
57 | CCOC(=O)Cc1csc(SCc2cc(=O)oc3cc(O)ccc23)n1 | 1620 (inactive)
58 | Cc1ccc(-c2nc(-c3cccnc3)sc2CC(=O)Nc2ccc(C)c(Cl)c2)cc1 | 2930 (active)
59 | CCOC(=O)c1c(C)[nH]c(=S)c(C#N)c1-c1ccccc1 | 1630 (inactive)
60 | O=C(O)Cc1ccc(-c2ccccc2)cc1 | 1790 (inactive)
61 | CCc1[nH]nc(C(=O)N2CCCC(CNS(=O)(=O)c3cccs3)C2)c1C (centres undefined) | 1580 (inactive)
62 | COc1ccc(NC(=O)COC(=O)c2ccncc2)c(OC)c1 | 1980 (inactive)
63 | COc1cccc(NC(=O)c2ccc(S(=O)(=O)N(C)C)cc2)c1 | 1680 (inactive)
64 | Cc1ccccc1-c1n[nH]c(=S)n1C | 1660 (inactive)
65 | CCOc1ccc(/C=N/NC(=O)C(C)Sc2ccccn2)cc1OCC (centres undefined) | 1650 (inactive)
66 | COc1ccc(CCC(=O)OCC(=O)Nc2ccc(C)c(S(=O)(=O)N(C)C)c2)cc1 | 1760 (inactive)
67 | COc1ccc(OCCCC(=O)Nc2nnc(C3CCCO3)s2)cc1 (centres undefined) | 1980 (inactive)
68 | COc1cc(/C=C/C(=O)OCC(=O)N2CCOCC2)ccc1OCC#N | 1960 (inactive)
69 | Cc1ccc(C2NC(C(=O)O)CS2)cc1 (centres undefined) | 1760 (inactive)
70 | CC(=O)N1c2ccccc2N(Cc2ccc([N+](=O)[O-])cc2)C(=O)C1(C)C | 1840 (inactive)
71 | Cc1ccccc1-c1n[nH]c(=S)n1/N=C/c1ccc(-c2ccccc2Br)o1 | 2950 (active)
72 | O=C(COC(=O)c1cc(-c2cccs2)nn1-c1ccccc1)Nc1cc([N+](=O)[O-])ccc1Cl | 2060 (inactive)
73 | Cc1ccccc1CN(c1ccc(C(=O)NCC2CCCO2)cc1)S(C)(=O)=O (centres undefined) | 1760 (inactive)
74 | C=CCc1cccc2cc(C(=O)NC3CCCC3)c(=O)oc12 | 1900 (inactive)
75 | CC(C)OC(=O)CN1CCN(c2ccc(Cl)cc2)CC1 | 1890 (inactive)

Row | Structure (SMILES) | TR-FRET ratio
76 | CCOc1cc(CNn2c(C)nnc2SCC(=O)NC(C)(C)C)ccc1OCC(=O)NC(C)(C)C | 1840 (inactive)
77 | CS(=O)(=O)N(CC(=O)NC1CCCC1)Cc1ccc(F)cc1 | 1700 (inactive)
78 | O=C(O)Cc1sc(-c2ccccc2)nc1-c1cccs1 | 2910 (active)
79 | CSc1nc2c(c(=O)[nH]1)C(c1cccc(Cl)c1Cl)CC(=O)N2 (centres undefined) | 1770 (inactive)
80 | CN(C(=O)CSc1nncc2ccccc12)C1CCCCC1 | 1810 (inactive)
81 | COc1ccccc1-c1nnc(NC(=O)c2cccc(N3C(=O)CCC3=O)c2)o1 | 1920 (inactive)
82 | O=C(Nc1cccnc1)c1ccc(Cl)cc1[N+](=O)[O-] | 2040 (inactive)
83 | CCCC(=O)OCC(=O)Nc1cc(Cl)ccc1[N+](=O)[O-] | 1580 (inactive)
84 | Cc1cccc(NC(=O)c2sc(-c3ccccc3)nc2-c2ccc([N+](=O)[O-])cc2)c1 | 1770 (inactive)
85 | COc1ccc(NC(=S)N2CCCC(CO)C2)c(OC)c1 (centres undefined) | 1690 (inactive)
86 | NC(=O)COC(=O)c1cc(S(=O)(=O)N2CCN(c3ccccc3)CC2)ccc1Cl | 1880 (inactive)
87 | COc1ccnc(Oc2ccccc2)n1 | 1760 (inactive)
88 | CCc1ccc(CN(C)C(=O)CCc2nnc(-c3ccc(-c4ccccc4)cc3)o2)nc1 | 1540 (inactive)
89 | COCc1c(C(=O)N/N=C/C2CC=CCC2)nnn1-c1nonc1N (centres undefined) | 1650 (inactive)
90 | CC(=O)N(CCCN(C)C)c1nc2ccc(C)cc2s1 | 2080 (inactive)
91 | CC(C)N(C(=O)Cn1cc(SCC(=O)N2CCCC2)c2ccccc21)C(C)C | 1650 (inactive)
92 | COc1ccc(N2CCN(CCCNC(=O)C3CCN(S(=O)(=O)N4CCOCC4)CC3)CC2)cc1 | 1660 (inactive)
93 | O=C(O)Cc1sc(-c2ccc(C(=O)O)cc2)nc1-c1ccccc1 | 1940 (inactive)
94 | CC(C)C(c1nnnn1C(C)(C)C)N1CCN(Cc2cccnc2)CC1 (centres undefined) | 1760 (inactive)
95 | CC(CC(=O)O)CC(=O)NNC(=O)c1cccc(Br)c1 (centres undefined) | 1850 (inactive)
96 | COc1ccc(C/C(C)=N/NC(=O)c2ccncc2)cc1 | 1920 (inactive)
97 | CSc1ccc(CN2C(=O)NC3(CCCCCC3)C2=O)cc1 | 1630 (inactive)
98 | CCC1CO/C(=C(\C(=C(Cl)Cl)N2CCOCC2)[N+](=O)[O-])N1 (centres undefined) | 1830 (inactive)
99 | CCOc1ccc(N(CC(=O)NCCc2ccc(OC)cc2)S(C)(=O)=O)cc1 | 1790 (inactive)

Reference: PubChem BioAssay AID1051 (The Scripps Research Institute Molecular Screening Center, 2008)
